PubChem BioAssay (NCATS)
Inconclusive results are not listed. Activity calls are given as the source filed them. Calls come from the whole dose curve; as a rule, active = well fitted curve in the direction sought with a large enough effect; inconclusive = small, poorly fitted or top-dose-only effect, or another doubt; inactive = no such curve, though single readings can be large; an effect the other way counts as inactive or inconclusive.

How the values were obtained:
[1] = system: Zika virus NS2B-NS3 protease (linked construct); test: Primary screen NINDS Rhodamine qHTS for Zika virus inhibitors (AID 1347160); note: potency is the fitted concentration of half-maximal effect; nearly all actives have a fitted effect of over 55% in size
Outline: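 Each compound, titrated, sat 15 min with 25 nM linked protease before 1.5 microM Rhodamine110 substrate went in. Fluorescence gain over the next 15 min, in pH 8.0 Tris with Tween 20, gave Hill-fitted curves.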

[2] = OV-KATE Cancer Cell Toxicity qHTS against the NCATS CANVASS Library (AID 1347345)
Outline: (§1)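 Bortezomib titration and single-dose wells served as plate controls. Test compounds, 11 points, acted on 1000 cells/well for 72 h at 37 degrees C; CellTiter-Glo luminescence quantified remaining viable cells.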

[3] = HPAF-II Cancer Cell Toxicity qHTS against the NCATS CANVASS Library (AID 1347346); note: series mostly up to about 38 µM; nearly all actives have a fitted effect of over 55% in size
Outline: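 First, HPAF-II cells are plated (1000 cells/well) and held 4 h at 37 degrees C. Next, compounds are pin-transferred as an 11-point series. After 72 h, CellTiter-Glo is added and luminescence measured.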

[4] = UWB1.289 Cancer Cell Toxicity qHTS against the NCATS CANVASS Library (AID 1347347); note: series mostly up to about 38 µM; nearly all actives have a fitted effect of over 60% in size
Outline: as §1

[5] = OV-SAHO Cancer Cell Toxicity qHTS against the NCATS CANVASS Library (AID 1347348); note: series mostly up to about 38 µM; nearly all actives have a fitted effect of over 55% in size
Outline: as §1

[6] = SW1088 Cancer Cell Toxicity qHTS against the NCATS CANVASS Library (AID 1347350); note: nearly all actives have a fitted effect of over 75% in size
Outline: as §1

[7] = U-118MG Cancer Cell Toxicity qHTS against the NCATS CANVASS Library (AID 1347351)
Outline: as §1

[8] = COV-362 Cancer Cell Toxicity qHTS against the NCATS CANVASS Library (AID 1347352); note: series mostly up to about 38 µM
Outline: (§2)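 First, 1000 cells go into each well and rest for 4 hours. Next, an 11-point dilution range is pinned in. Plates then incubate 72 hours before CellTiter-Glo addition and luminescence reading.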

[9] = A2780 Cisplatin Sensitive Ovarian Cancer Cell Toxicity qHTS against the NCATS CANVASS Library (AID 1347353); note: nearly all actives have a fitted effect of over 60% in size
Outline: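 Cells are plated at 750 per well and rest for 4 hours. Compounds are added across eleven concentrations, and incubated 72 hours before ATP is quantified by luminescence.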

[10] = UWB1.289-WTBRCA1 Cancer Cell Toxicity qHTS against the NCATS CANVASS Library (AID 1347354)
Outline: as §2

[11] = HEK-293 Cancer Cell Toxicity qHTS against the NCATS CANVASS Library (AID 1347355); note: series mostly up to about 46 µM; nearly all actives have a fitted effect of over 65% in size
Outline: as §2

[12] = HPAF-II 24hr Apoptosis Induction qHTS against the NCATS CANVASS Library (AID 1347356)
Outline: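 Cells seeded at 500 per well, then compounds pin-transferred in an 11-point concentration series. After 24 hours at 37 degrees C, Caspase-Glo 3/7 was added and luminescence measured following 15 min at room temperature.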

[13] = HEK293 18hr Apoptosis Induction qHTS against the NCATS CANVASS Library (AID 1347357)
Outline: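 Cells seeded at 500/well in DMEM + 10% FBS. Compounds pinned, 11 concentrations. 18 h, 37 degrees C/5% CO2. Caspase-Glo 3/7 added, 15 min RT dark, luminescence read.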

[14] = HPAF-II 12hr Apoptosis Induction qHTS against the NCATS CANVASS Library (AID 1347358)
Outline: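 Cells plated at 500 per well are dosed with compound and incubated 12 hours at 37 degrees C. Caspase-Glo 3/7 reagent is added and, after 15 min at room temperature, luminescence proportional to caspase activity is measured.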

[15] = HEK293 24hr Apoptosis Induction qHTS against the NCATS CANVASS Library (AID 1347359)
Outline: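 Caspase-3/7 activation measured as luminescence from the DEVD-based Caspase-Glo reagent, 15 min at room temperature, following 24-hour compound treatment of HEK293 cells.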

[16] = HPAF-II 18hr Apoptosis Induction qHTS against the NCATS CANVASS Library (AID 1347360)
Outline: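 Seed HPAF-II cells at 500/well in DMEM + 10% FBS, pin-transfer compounds, incubate 18 hours at 37 degrees C/5% CO2, add Caspase-Glo 3/7 reagent, wait 15 min, read luminescence.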

[17] = HEK293 12hr Apoptosis Induction qHTS against the NCATS CANVASS Library (AID 1347361)
Outline: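 Cells are seeded, dosed with an 11-point compound series and incubated 12 hours. Caspase-3/7 activity is detected by luminescent DEVD-substrate reagent after 15 minutes at room temperature.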

[18] = target: Luciferin 4-monooxygenase (Photinus pyralis) (UniProt P08659); test: Firefly luciferase counterscreen qHTS: Assay Interference Panel against the NCATS CANVASS Library (AID 1347363); note: series mostly up to about 57 µM
Luciferin 4-monooxygenase (Photinus pyralis), sequence (P08659 whole entry, looked up): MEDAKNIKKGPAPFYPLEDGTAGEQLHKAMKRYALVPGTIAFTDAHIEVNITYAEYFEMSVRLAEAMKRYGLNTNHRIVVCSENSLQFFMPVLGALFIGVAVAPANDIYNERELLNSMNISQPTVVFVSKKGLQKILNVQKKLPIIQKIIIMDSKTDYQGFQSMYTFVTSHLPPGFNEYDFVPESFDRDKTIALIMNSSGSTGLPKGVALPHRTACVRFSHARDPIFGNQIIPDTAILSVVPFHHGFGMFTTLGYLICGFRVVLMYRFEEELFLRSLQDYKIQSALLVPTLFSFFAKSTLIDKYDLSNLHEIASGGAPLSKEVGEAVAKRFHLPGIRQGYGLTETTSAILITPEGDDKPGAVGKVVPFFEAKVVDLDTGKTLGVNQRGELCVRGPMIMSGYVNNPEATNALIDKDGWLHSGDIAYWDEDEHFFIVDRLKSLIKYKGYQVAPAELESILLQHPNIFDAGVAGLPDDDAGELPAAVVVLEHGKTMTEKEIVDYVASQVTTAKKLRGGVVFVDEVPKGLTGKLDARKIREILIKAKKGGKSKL
Outline: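 Luminescence inhibition readout: compounds (11-point qHTS) sat 15 min at room temperature with substrate mix (0.013 mM luciferin and ATP), then firefly luciferase was added and signal read 5 min later.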

[19] = KB-8-5-11 Cancer Cell Toxicity qHTS against the NCATS CANVASS Library (AID 1347364); note: series mostly up to about 46 µM; nearly all actives have a fitted effect of over 75% in size
Outline: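 Terse: KB-8-5-11, 500 cells/well, 72 hr, 37C/5% CO2, 11-pt titration, CellTiter-Glo readout; confirmatory runs ± 1uM tariquidar in medium.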

[20] = SDT Cancer Cell Toxicity qHTS against the NCATS CANVASS Library (AID 1347365);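 note: SDT canine glioma cells 500 per well in 1536 well plates; series mostly up to about 46 µM; nearly all actives have a fitted effect of over 60% in size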
Outline: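 Cytotoxicity is measured from cellular ATP: compounds in an 11-point concentration series are pinned onto SDT cells, incubated 72 hr at 37C, then CellTiterGlo is added and luminescence read.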

[21] = KB-3-1 Cancer Cell Toxicity qHTS against the NCATS CANVASS Library (AID 1347366); note: nearly all actives have a fitted effect of over 75% in size
Outline: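 Luminescence from CellTiter-Glo (10 min, room temperature) measured KB-3-1 viability after 72 hr compound exposure at 37C. Cells were seeded at 500/well and tested in an 11-point series.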

[22] = qHTS for ATAD5 Agonist screened against the NCATS CANVASS Library (AID 1347367);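 note: luciferase reporter driven by ATAD5 which rises upon DNA damage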
Outline: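 HEK293T-ATAD5 luc reporter; 2000 cells/well; 5hr settle; cpd 11-pt qHTS; 16hr 37C 5% CO2 dark; viability by CellTiter-Fluor (AFC fluorescence); then luciferase luminescence, 30min RT.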

[23] = G06 Cancer Cell Toxicity qHTS against the NCATS CANVASS Library (AID 1347368); note: series mostly up to about 46 µM; nearly all actives have a fitted effect of over 60% in size
Outline: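 Cells were plated at 500 per well, then compounds were added over an 11-point range. After 72 hr at 37C, CellTiterGlo was added and luminescence measured as ATP content.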

Measured: Potency

C=C1C[C@@]23C=CC(=O)[C@@](C)(CCC(=O)Nc4c(O)ccc(C(=O)O)c4O)C2C[C@@H]1CC3O (stereo partly drawn)
active: [1] 49.3 µM
inactive: all other assays above
